This passage reports composite z-score and z-score results from PubChem BioAssay.

Structures are written as SMILES. Calls of active or inactive are those of the source.

The nature of assay [1]: small molecules captured by biotinylated probe aFSTL3 – biochemical, small-molecule microarray, fluorescence 635/667, stem cell growth factor project, primary screen (AID 1064).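 Also: measures binding of the biotinylated anti-FSTL3 antibody to printed compounds.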 The note with it: higher = more signal.
A short description of assay [2]: binders from COS7 lysate, DM2A8 probe, primary screen, torsin A project, cell lysate, small-molecule microarray, fluorescence 635/667 (AID 1065). The note with it: higher = more signal, COS7 lysate expressing mutant human TOR1A.
Assay [3] can be described thus: small molecules captured by biotinylated probe aFGF2 – biochemical, small-molecule microarray, fluorescence 635/667, stem cell growth factor project, primary screen (AID 1067).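 Also: measures binding of biotinylated aFGF2 protein to printed compounds on slides; z-score merges feature fluorescence and signal-to-noise across triplicate slides.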 The note with it: higher = more signal.
Assay [4] can be described thus: small molecules captured by biotinylated probe aFGF10 – biochemical, small-molecule microarray, fluorescence 635/667, stem cell growth factor project, primary screen (AID 1071).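 Also: score merges 667 nm spot intensity and signal to noise from triplicate slides.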 Conditions: higher = more signal.
Assay [5] deals with Neurogenic locus notch homolog protein 2 (Homo sapiens) (UniProt Q04721). As to the kind of experiment: small molecules binding Notch2 protein – biochemical, small-molecule microarray, 635 nm fluorescence, stem cell growth factors, primary screen (AID 1073). The note with it: higher = more signal.
Assay [6] concerns the target Pro-neuregulin-1, membrane-bound isoform (Homo sapiens) (UniProt Q02297). Briefly: small molecules binding neuregulin-1 protein – biochemical, small-molecule microarray, fluorescence 635/667, psychiatric disease protein project, primary screen (AID 1075).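 Also: score combines 667 nm spot fluorescence with signal to noise.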 The note with it: NRG1 binding, 635 nm fluorescence, higher = more signal.
The test system of assay [7] is Neuregulin-1 EGF-like domain. As to the kind of experiment: small molecules binding NRG1 EGF domain – biochemical, small-molecule microarray, 635 nm fluorescence, primary screen (AID 1081).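 Also: binding of the protein to compounds printed on small-molecule microarray slides.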 The note with it: higher = more signal.
Assay [8] can be described thus: FRG1 expression reporter modulators in myotubes – cell-based, C2C12 myotubes, firefly/Renilla luciferase, luminescence, FRG1 inhibition for FSHD, primary screen (AID 1084). The note with it: FRG1 promoter luciferase, higher = more signal, called active from +8 up or from −8 down.
Assay [9] can be described thus: small molecules captured by biotinylated probe aFST – biochemical, small-molecule microarray, fluorescence 635/667, stem cell growth factor project, primary screen (AID 1086).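 Also: score merges 667 nm fluorescence with signal-to-noise of each printed compound spot.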 Conditions: higher = more signal.
A short description of assay [10]: binders of probe aHhip on microarray, primary screen, stem cell growth factor project, biochemical, small-molecule microarray, fluorescence 635/667 (AID 1087).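 Also: score merges spot fluorescence at 667nm with spot signal to noise ratio.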 The note with it: higher = more signal.
The subject of assay [11] is PRMT1 (protein arginine N-methyltransferase 1). Briefly: small molecules binding arginine methyltransferase PRMT1 – biochemical, small-molecule microarray, 635 nm fluorescence, primary screen (AID 1088).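 Also: binding of Prmt1 protein to compounds spotted on small-molecule microarray slides.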 The note with it: higher = more signal.
The nature of assay [12]: growth effects on S. cerevisiae YJM789 – YJM789 clinical isolate, OD600, 24 h, basal, primary screen (AID 1089).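 Also: growth of clinical yeast isolate S. cerevisiae YJM 789 seeded 1000 cells per well; test concentration not given here.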 Conditions: higher = more signal, called active from +8 up or from −8 down.
Assay [13] is described as follows: S. pombe growth modifiers, basal conditions – strain 972, OD600, 24 h, no modulator, primary screen (AID 1090).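 Also: basal condition with compound alone and no growth modifier present; test concentration not given here.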 Conditions: S. pombe 972 growth, higher = more signal, called active from +8 up or from −8 down.
Assay [14] is described as follows: budding yeast growth modifiers under rapamycin – strain BY4716, OD600, 96 h, primary screen (AID 1091). Also: test concentration not given here. The note with it: S. cerevisiae BY4716 + rapamycin, higher = more signal, called active from +8 up or from −8 down.
In assay [15] the target is Torsin-1A-interacting protein 2 (Homo sapiens) (UniProt Q8NFQ8). As to the kind of experiment: small molecules binding lysate-expressed LULL1 – cell lysate, human LULL1 lysate, 635/667 nm fluorescence, primary screen (AID 1092).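 Also: probe is lysate of COS7 cells overexpressing human LULL1; score merges per-feature 667 nm fluorescence with signal-to-noise.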 Conditions: small-molecule microarray, hLULL1 lysate binding, 635 nm fluorescence; higher = more signal.
Sequence of Torsin-1A-interacting protein 2 (Homo sapiens) (Q8NFQ8 whole entry, looked up): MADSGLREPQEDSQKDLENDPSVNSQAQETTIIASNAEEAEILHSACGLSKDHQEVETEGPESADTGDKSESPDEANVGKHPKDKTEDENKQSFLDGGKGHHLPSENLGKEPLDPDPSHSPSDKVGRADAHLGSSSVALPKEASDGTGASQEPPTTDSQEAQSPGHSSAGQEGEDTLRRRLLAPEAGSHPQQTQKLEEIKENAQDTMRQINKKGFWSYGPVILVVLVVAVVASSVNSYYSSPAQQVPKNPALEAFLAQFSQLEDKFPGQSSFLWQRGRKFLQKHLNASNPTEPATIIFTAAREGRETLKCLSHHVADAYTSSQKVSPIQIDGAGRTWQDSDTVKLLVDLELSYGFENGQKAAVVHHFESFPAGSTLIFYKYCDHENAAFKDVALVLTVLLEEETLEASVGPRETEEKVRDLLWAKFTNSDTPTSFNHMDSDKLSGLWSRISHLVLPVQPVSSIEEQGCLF
Assay [16] is described as follows: optical density change of DRC41 E. coli – strain DRC41, OD650, 24 h, E. coli filamentation project, primary screen (AID 1093).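 Also: MC1000 strain lacking acrAB efflux and sulA so SOS filamentation is blocked; test concentration not given here.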 The note with it: E. coli DRC41 growth, higher = more signal, called active from +8 up or from −8 down.
Assay [17] in a line: probe aLefty2 binding to arrayed compounds – biochemical, biotinylated probe, 635/667 nm fluorescence, primary screen (AID 1094).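 Also: score merges spot fluorescence near 667 nm with spot signal-to-noise ratio.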 Conditions: small-molecule microarray, higher = more signal.
Assay [18] has as its system Noggin (protein binding on small-molecule microarray). Briefly: small molecules binding Noggin protein – biochemical, 635/667 nm fluorescence, primary screen (AID 1095).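 Also: score merges 667 nm feature fluorescence with signal to noise over triplicate slides.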 The note with it: 635 nm fluorescence, higher = more signal.
The target of assay [19] is Neurogenic locus notch homolog protein 3 (Homo sapiens) (UniProt Q9UM47). Briefly: small molecules binding NOTCH3 protein – biochemical, 635/667 nm fluorescence, primary screen (AID 1096). The note with it: small-molecule microarray, 635 nm fluorescence, higher = more signal.
Sequence of Neurogenic locus notch homolog protein 3 (Homo sapiens) (Q9UM47 whole entry, looked up): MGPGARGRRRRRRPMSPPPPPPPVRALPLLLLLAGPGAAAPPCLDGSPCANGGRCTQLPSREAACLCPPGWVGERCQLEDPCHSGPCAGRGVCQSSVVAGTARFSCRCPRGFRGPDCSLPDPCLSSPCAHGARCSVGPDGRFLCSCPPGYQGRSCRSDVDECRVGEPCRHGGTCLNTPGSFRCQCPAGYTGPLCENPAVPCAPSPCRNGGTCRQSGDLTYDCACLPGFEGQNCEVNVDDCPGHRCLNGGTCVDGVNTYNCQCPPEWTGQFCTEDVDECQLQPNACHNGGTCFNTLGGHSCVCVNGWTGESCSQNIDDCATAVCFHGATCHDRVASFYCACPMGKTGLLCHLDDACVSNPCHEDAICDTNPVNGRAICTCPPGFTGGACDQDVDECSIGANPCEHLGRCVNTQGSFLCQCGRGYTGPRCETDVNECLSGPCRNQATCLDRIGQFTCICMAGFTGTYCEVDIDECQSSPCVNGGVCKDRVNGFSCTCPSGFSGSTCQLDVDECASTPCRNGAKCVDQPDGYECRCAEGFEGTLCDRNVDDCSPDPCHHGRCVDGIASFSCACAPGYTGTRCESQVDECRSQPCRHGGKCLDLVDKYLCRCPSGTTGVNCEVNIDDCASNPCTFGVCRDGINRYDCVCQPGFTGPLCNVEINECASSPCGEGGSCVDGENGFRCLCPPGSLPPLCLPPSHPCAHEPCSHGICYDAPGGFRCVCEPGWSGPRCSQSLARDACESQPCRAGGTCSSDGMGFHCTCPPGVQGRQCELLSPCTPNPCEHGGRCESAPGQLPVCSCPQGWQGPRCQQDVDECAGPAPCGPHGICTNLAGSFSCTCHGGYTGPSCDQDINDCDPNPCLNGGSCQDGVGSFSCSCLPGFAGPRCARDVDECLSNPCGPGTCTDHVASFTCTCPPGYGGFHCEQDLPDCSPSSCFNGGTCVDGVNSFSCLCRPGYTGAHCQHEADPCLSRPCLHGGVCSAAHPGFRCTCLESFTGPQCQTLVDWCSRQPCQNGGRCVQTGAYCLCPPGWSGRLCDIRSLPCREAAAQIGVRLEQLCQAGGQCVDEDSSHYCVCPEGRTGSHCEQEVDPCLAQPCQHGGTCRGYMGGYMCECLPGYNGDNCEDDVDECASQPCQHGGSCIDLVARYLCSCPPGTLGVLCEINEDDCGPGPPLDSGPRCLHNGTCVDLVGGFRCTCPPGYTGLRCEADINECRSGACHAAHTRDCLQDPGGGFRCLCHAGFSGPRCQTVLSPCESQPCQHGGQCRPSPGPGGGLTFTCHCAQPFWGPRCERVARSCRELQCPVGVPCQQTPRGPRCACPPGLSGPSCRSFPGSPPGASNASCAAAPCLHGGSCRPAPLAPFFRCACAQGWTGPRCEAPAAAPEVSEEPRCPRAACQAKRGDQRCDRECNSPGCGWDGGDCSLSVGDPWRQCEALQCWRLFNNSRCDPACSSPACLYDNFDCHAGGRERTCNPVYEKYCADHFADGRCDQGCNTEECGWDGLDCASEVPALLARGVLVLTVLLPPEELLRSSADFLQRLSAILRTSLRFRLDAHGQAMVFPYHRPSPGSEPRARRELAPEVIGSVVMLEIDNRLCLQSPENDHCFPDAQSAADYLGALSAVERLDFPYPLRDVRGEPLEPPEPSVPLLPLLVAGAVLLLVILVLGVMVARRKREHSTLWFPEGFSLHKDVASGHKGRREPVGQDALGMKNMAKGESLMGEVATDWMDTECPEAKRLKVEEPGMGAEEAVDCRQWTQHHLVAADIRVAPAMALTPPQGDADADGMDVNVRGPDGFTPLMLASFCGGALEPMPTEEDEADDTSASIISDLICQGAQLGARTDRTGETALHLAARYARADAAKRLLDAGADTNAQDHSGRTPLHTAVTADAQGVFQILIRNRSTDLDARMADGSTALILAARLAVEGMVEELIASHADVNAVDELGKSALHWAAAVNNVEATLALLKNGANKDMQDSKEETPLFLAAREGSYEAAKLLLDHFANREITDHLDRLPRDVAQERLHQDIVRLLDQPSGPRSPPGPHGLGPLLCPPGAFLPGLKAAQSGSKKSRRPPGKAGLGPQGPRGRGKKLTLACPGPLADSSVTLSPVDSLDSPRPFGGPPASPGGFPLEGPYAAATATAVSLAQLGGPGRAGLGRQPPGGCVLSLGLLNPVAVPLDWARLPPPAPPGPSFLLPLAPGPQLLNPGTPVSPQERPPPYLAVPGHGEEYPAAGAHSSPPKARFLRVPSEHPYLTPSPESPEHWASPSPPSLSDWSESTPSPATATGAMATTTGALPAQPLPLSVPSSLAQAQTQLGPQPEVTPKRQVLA
A short description of assay [20]: probe aEGFR binding to arrayed compounds – biochemical, biotinylated probe, 635/667 nm fluorescence, primary screen (AID 1097).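 Also: probe is a biotinylated anti-EGFR antibody binding compounds printed on slides; score combines fluorescence near 667 nm and signal to noise of each spot.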 The note with it: small-molecule microarray, higher = more signal.

Sequence of Pro-neuregulin-1, membrane-bound isoform (Homo sapiens) (Q02297 whole entry, looked up, the tested form may be a part, canonical isoform): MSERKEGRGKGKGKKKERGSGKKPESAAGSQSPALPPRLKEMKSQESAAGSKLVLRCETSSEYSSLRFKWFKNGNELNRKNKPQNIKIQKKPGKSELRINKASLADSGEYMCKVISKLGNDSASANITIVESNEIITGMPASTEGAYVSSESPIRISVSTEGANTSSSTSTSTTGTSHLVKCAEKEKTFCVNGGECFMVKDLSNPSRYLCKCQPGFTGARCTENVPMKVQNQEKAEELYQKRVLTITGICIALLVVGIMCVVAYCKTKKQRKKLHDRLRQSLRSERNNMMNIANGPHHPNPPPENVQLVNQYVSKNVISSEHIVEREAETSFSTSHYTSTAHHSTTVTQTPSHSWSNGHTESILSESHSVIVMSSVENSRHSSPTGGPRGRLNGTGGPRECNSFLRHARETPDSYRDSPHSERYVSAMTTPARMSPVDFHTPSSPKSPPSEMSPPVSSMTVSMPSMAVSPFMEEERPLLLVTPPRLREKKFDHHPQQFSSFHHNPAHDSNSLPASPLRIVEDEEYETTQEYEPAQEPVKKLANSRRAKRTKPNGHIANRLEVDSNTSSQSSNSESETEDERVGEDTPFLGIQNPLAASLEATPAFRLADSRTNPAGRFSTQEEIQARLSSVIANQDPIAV

Turning to `CO[C@H]1O[C@H](CO)[C@@H](OC(=O)Nc2ccccc2)[C@H](OC(=O)Nc2ccccc2-c2ccccc2)[C@H]1OC(=O)Nc1ccccc1-c1ccccc1`, the composite z-score is 0.183 in assay [1]; 1.85 in [2]; -0.0449 in assay [3]; 0.567 in [4]; 0.555 in assay [5]; 1.31 in assay [6]. The composite z-score in assay [7] was 1.3; in [9] it was 0.714; in [10], -0.0296; in assay [11] it was 1.54; in [15] it was 2.91; in [17] it was -0.0699. Moreover, the composite z-score in [18] is 0.764; in assay [19], 0.965; in [20] it was -0.0978. For the same compound, the z-score is -0.114 (inactive) in [8]; -2.03 (inactive) in assay [12]; -0.674 (inactive) in [13]; 1.22 (inactive) in assay [14]; 1.39 (inactive) in assay [16].
With `CCCCC(=C=CC[C@H](O)c1cccc(OCCO)c1)CCO`, the composite z-score in assay [1] was -0.0452; in [2], -0.0768; in assay [3], -0.0976; in [4], -0.662; in assay [5], -0.854; in assay [6], 0.52. Further, the composite z-score in [7] was 0.519; in [9] it was -0.101; in [10], 0.0623; in [11], -0.19; in assay [15], 1.33; in [17], -0.12. Besides, the composite z-score in assay [18] is 0.0201; in [19], -0.498; in assay [20], -0.268. Further, the z-score is 0.125 (inactive) in assay [8]; 0.166 (inactive) in assay [12]; -0.486 (inactive) in assay [13]; -1.16 (inactive) in assay [14]; 1.11 (inactive) in [16].
For `CC(=O)OC(C/C=C\B1OC(C)(C)C(C)(C)O1)c1ccccc1` (stereo not given), the composite z-score was 0.696 in assay [1]; 0.0193 in [2]; -0.038 in [3]; -1.06 in assay [4]; -0.542 in [5]; -0.451 in assay [6]. The composite z-score was -0.679 in assay [7]; -0.0273 in assay [9]; -0.353 in assay [10]; -0.0413 in assay [11]; -0.126 in assay [15]; -0.0231 in assay [17]. Moreover, the composite z-score is -0.502 in [18], -0.761 in [19] and -0.268 in assay [20]. In addition, the z-score in assay [8] was -1.52 (inactive); in assay [12], -2.82 (inactive); in assay [13], -4.32 (inactive); in assay [14], -3.49 (inactive); in [16], -3.15 (inactive).
Turning to `COC(=O)c1c(CC[C@@H](CO)NC(=O)Nc2ccc(OC)cc2)oc(C(=O)Cc2ccccc2)c1C(=O)OC`, the composite z-score is -0.211 in [1]; 0.469 in [2]; -0.0924 in [3]; 0.411 in assay [4]; 0.704 in assay [5]; 0.191 in [6]. The composite z-score was 1.03 in [7]; -0.0409 in assay [9]; -0.0672 in assay [10]; 0.477 in assay [11]; 0.478 in [15]; -0.0233 in assay [17]. For the same compound, the values for the composite z-score in assay [18], in [19] and in [20] were 0.414, 0.101 and -0.0252, respectively. The z-score in assay [8] was -0.814 (inactive); in assay [12], 1.54 (inactive); in assay [13] it was -1.21 (inactive); in [14], 2.23 (inactive); in [16], 1.85 (inactive).
Take `CC(C)[C@@H](C(=O)O)n1cc(-c2ccccn2)nn1`: the composite z-score in assay [1] was 0.22; in assay [2], 0.424; in assay [3], -0.378; in assay [4] it was 0.458; in assay [5], 0.537; in assay [6] it was 0.419. Moreover, the composite z-score in [7] was 0.961; in assay [9], 0.659; in assay [10] it was 0.0274; in [11], 0.575; in assay [15], 0.88; in assay [17], -0.378. In addition, the composite z-score in [18] was 0.332; in assay [19], 0.309; in assay [20] it was -0.0508. The z-score in assay [8] is 0.0328 (inactive); in assay [12] it was 0.0655 (inactive); in [13] it was -0.477 (inactive); in assay [14] it was -0.353 (inactive); in assay [16] it was 1.99 (inactive).
